Laboratory results as given in PubChem BioAssay (Tox21).
Values joined by “and” are separate entries in the source; they are usually repeats but may differ in a detail not shown here. Equal values may be shown once. Inconclusive results are not listed. Where a call stands in place of a potency, no number is given. Some structures have more than one record in an assay (separate samples or runs), and their calls can disagree. Active and inactive are the calls of the source. Calls come from the whole dose curve; as a rule, active = well fitted curve in the direction sought with a large enough effect in the repeat runs; inconclusive = weak or mixed curves; inactive = no such curve, though single readings can be large; an effect the other way counts as inactive or inconclusive.

Assays:
[1] = qHTS assay to identify small molecule agonists of the RXR signaling pathway - cell viability counter screen (AID 1159529); note: nearly all actives have a fitted effect of over 50% in size
In short: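 RXR-alpha-UAS-bla HEK 293T cells in medium with 2% charcoal-stripped FBS were pre-incubated 5 hr, then compound-treated 16 hr at 37 C. Viability was read by CellTiter-Glo luminescence in the same wells as the beta-lactamase assay, with tetraoctyl ammonium bromide as positive control.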

[2] = qHTS assay to identify small molecule antagonists of the retinoid acid receptor (RAR) signaling pathway - cell viability counter screen (AID 1159551); note: nearly all actives have a fitted effect of over 35% in size
In short: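 Cytotoxicity counter screen: ATP content quantified by CellTiter-Glo luminescence in C3RL4 cells treated 6 hr at 37 C with compound and retinol (1 uM final). Cells plated at 1,000/well and cultured overnight before dosing.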

[3] = qHTS assay to identify small molecule antagonists of the retinoic acid receptor (RAR) signaling pathway (AID 1159552; note: nearly all actives have a fitted effect of over 50% in size)
In short: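 Retinol signaling pathway inhibitors screened in C3RL4 RARE-luciferase reporter cells seeded overnight at 37 C, then compounds added with 1 uM (final) retinol as pathway substrate. After 6 hr at 37 C, luciferase luminescence read after 30 min at room temperature.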

[4] = qHTS assay to identify small molecule agonists of the retinoic acid receptor (RAR) signaling pathway (AID 1159553); conditions: C3RL4 RARE luciferase reporter, agonist, 6 h; activation: at 73.3 µM (top of the series) unless noted
In short: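 Luminescence was measured 30 min after luciferase reagent addition at room temperature. Before that, C3RL4 reporter cells (1,000 per well, plated overnight) were treated with compound for 6 hr at 37 C and 5% CO2.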
Potency is the fitted concentration of half-maximal effect.

| SMILES | Potency [1] | Potency [2] | Potency [3] | Potency [4] |
| --- | --- | --- | --- | --- |
| COc1ccc(CO)cc1 | inactive | inactive | – | – |
| CC(C)Nc1ccc(Nc2ccccc2)cc1 | 19.4 µM (active) and 21.9 µM (active) | – | – | – |
| CCC/C=N/O | inactive | inactive | – | – |
| CCN(CC)C(=O)C(C)Oc1cccc2ccccc12 (stereo unspecified) | inactive | inactive | – | – |
| N#Cc1cccnc1 | inactive | inactive | – | – |
| CCC[CH2][Sn]([Cl])([CH2]CCC)[CH2]CCC | 1.1 µM (active) | 3.86 µM (active) and 8.63 µM (active) | – | – |
| CCNc1nc(Cl)nc(NC(C)(C)C#N)n1 | inactive | inactive | – | – |
| [Cl-].[Cl-].[Cl-].[Fe+3] | inactive | inactive | – | – |
| CNC(=O)CSP(=S)(OC)OC | inactive | inactive | – | – |
| CC(C)Nc1nc(Cl)nc(NC(C)C)n1 | inactive | inactive | – | – |
| CCCCOCCOC(C)=O | inactive | inactive | – | – |
| CN(C)c1nc(=O)n(C2CCCCC2)c(=O)n1C | inactive | inactive | – | – |
| Cc1ccc([N+](=O)[O-])cc1 | inactive | inactive | – | – |
| O=C(O)CF | inactive | inactive | – | – |
| CCCCCCCC[N+](C)(CCCCCCCC)CCCCCCCC | 346 nM (active) and 15.5 µM (active) and 6.16 µM (active) | 27.3 µM (active) and 61.2 µM (active) | 4.85 µM (active) and 9.7 µM (active) and 13.7 µM (active) | – |
| CCCCCCCCCCCCCl | inactive | inactive | inactive | inactive |
| CCOS(=O)(=O)OCC | inactive | inactive | – | – |
| CC[n+]1c(-c2ccccc2)c2cc(N)ccc2c2ccc(N)cc21 | inactive | inactive | – | – |
| N#CCCCCC#N | inactive | inactive | – | – |
| O=C1C(Cl)=C(Cl)C(=O)c2ccccc21 | 12.3 µM (active) and 17.4 µM (active) | 21.8 µM (active) and 24.3 µM (active) | 21.8 µM (active) and 19.3 µM (active) | – |
| ClCc1ccccn1 | inactive | inactive | – | – |
| Cc1cc(Cl)ccc1N=CN(C)C | inactive | inactive | – | – |
| CCC[CH2][Sn]([Cl])([Cl])[CH2]CCC | 1.76 µM (active) and 3.09 µM (active) | 13.9 µM (active) and 27.3 µM (active) | 310 nM (active) and 344 nM (active) | – |

| SMILES | Potency [1] | Potency [2] | Potency [3] | Potency [4] |
| --- | --- | --- | --- | --- |
| S=c1[nH]c2ccccc2[nH]1 | inactive | inactive | inactive | inactive |
| c1ccc(C2CO2)cc1 (stereo unspecified) | inactive | inactive | – | – |
| CCNCC | inactive | inactive | – | – |
| ClC(Cl)(Cl)c1ccccc1 | inactive | inactive | – | – |
| CCC(=O)Nc1ccc(Cl)c(Cl)c1 | inactive | inactive | inactive | inactive |
| COP(=S)(OC)SCn1nnc2ccccc2c1=O | inactive | inactive | 60 µM (active) | – |
| CCOP(=O)(O)OCC (tested in a mixture with another compound) | inactive and 17.2 µM (active) | inactive and 60.6 µM (active) | – | – |
| Clc1cccc(C(Cl)(Cl)Cl)n1 | inactive | inactive | – | – |
| COP(=O)(NC(C)=O)SC (stereo unspecified) | inactive | inactive | – | – |
| C[N+](C)(C)CC(=O)[O-] | inactive | inactive | – | – |
| Cl | inactive | inactive | – | – |
| CNC(=S)S | inactive | inactive | – | – |
| CC(C)(c1ccccc1)c1ccc(O)c(C(C)(C)c2ccccc2)c1 | 13.7 µM (active) and 15.5 µM (active) | 54 µM (active) and 61.1 µM (active) | 27.1 µM (active) and 27.3 µM (active) | – |
| CCOP(=S)(OCC)SCSC(C)(C)C | inactive | inactive | – | – |
| C[N+](C)(C)C | inactive | inactive | – | inactive |
| Cc1cccc(N=Nc2ccc(N(C)C)cc2)c1 | inactive | inactive | inactive | 69.8 nM (active) and 34.4 µM (active) |
| CC(C)=CC1C(C(=O)OCN2C(=O)C3=C(CCCC3)C2=O)C1(C)C (stereo unspecified) | – | inactive | – | – |
| CN(C)P(=O)(N(C)C)N(C)C | inactive | inactive | inactive | inactive |
| Nc1ccc([N+](=O)[O-])cc1N | inactive | – | 13.7 µM (active) and inactive | 68.5 µM (active) and 68.6 µM (active) |
| CC(C)(C#N)N=NC(C)(C)C#N | inactive | inactive | inactive | inactive |
| CC(C)(O)C(=O)Nc1ccc([N+](=O)[O-])c(C(F)(F)F)c1 | inactive | inactive | inactive | inactive |
| Cn1c(-c2ccccc2)cc(-c2ccccc2)[n+]1C | inactive | inactive | inactive | inactive |
